Bioassay records (PubChem)
Tau fluor cs: Counterscreen qHTS for Inhibitors of Tau Fibril Formation, Fluorescence Polarization; tau K18 P301L Alexa594 fluorescence, heparin fibrillization; Potency, µM (doses to about 57.7 µM), for the others: top-dose activity change, negative = decrease; 0.93% of 280,000 active; AID 1463, 2008; also: nearly all actives have a fitted effect of over 55% in size
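Human K18 P301L tau (15 uM unlabeled plus 0.24 uM Alexa 594-labeled, final) in 100 mM sodium acetate pH 7 was mixed with compound and 20 uM heparin and incubated 6 hr at 37 C.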
NPSR antagonist: qHTS Assay for Antagonists of the Neuropeptide S Receptor: cAMP Signal Transduction | Q6W5P4 | CHO-NPSR cells, cAMP TR-FRET, antagonist mode | Potency, µM (doses to about 38.3 µM), without a hit: at the top dose activity change, negative = inhibition, actives largely listed as inhibitors | 1% of 220,000 active | AID 1461, 2008; also: nearly all actives have a fitted effect of over 50% in size
Tau FP inhib: qHTS for Inhibitors of Tau Fibril Formation, Fluorescence Polarization | Microtubule-associated protein tau (Homo sapiens), P10636 | K18 P301L tau heparin fibrillization, Alexa594 FP, 6 h | Potency, µM (titrated, usually from 57.7 µM), inactives show at the top dose activity, negative = inhibition, actives largely listed as inhibitors | 0.39% of 280,000 active | AID 1468, 2008; also: nearly all actives have a fitted effect of over 55% in size
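Read-out: fluorescence polarization of Alexa 594-labeled tau (0.24 uM), 555 nm excitation, 632 nm emission. Mixtures held 15 uM unlabeled K18 P301L, compound and 20 uM heparin, pH 7 acetate buffer, incubated 6 hr at 37 C.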
HPGD block: qHTS Assay for Inhibitors of HPGD (15-Hydroxyprostaglandin Dehydrogenase); 15-hydroxyprostaglandin dehydrogenase [NAD(+)] (Homo sapiens), P15428; purified HPGD, NADH fluorescence kinetic, PGE2 substrate; Potency, µM, for inactives: at the top dose activity change, negative = inhibition, most hits filed as inhibitors; 4.3% of 150,000 active; AID 894, 2007; active = well fitted inhibition curve with a large enough effect, not every such curve was filed as active; inconclusive = small, poorly fitted or top-dose-only effect, or another doubt; inactive = no such curve, though single readings can be large or run the other way
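NADH formation kinetics: reaction with 30 uM PGE2 and 1 mM NAD+ (final), 20 nM enzyme, Tris-HCl pH 8 with Tween 20, after 15 min compound preincubation at room temperature. Fluorescence change, last versus first of five reads.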
ALDH1A1 block: qHTS Assay for Inhibitors of Aldehyde Dehydrogenase 1 (ALDH1A1); Aldehyde dehydrogenase 1A1 (Homo sapiens), P00352; Purified ALDH1A1, NADH fluorescence, propionaldehyde substrate; Potency, µM (top dose mostly 75.3 µM), for the others: at the highest dose activity, negative = inhibition, actives largely listed as inhibitors; 7.3% of 220,000 active; AID 1030, 2008; active = well fitted inhibition curve with a large enough effect, not every such curve was filed as active; inconclusive = small, poorly fitted or top-dose-only effect, or another doubt; inactive = no such curve, though single readings can be large or run the other way;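 also: plate controls were no enzyme wells and a reference inhibitor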
Target sequence (P00352 whole entry, looked up): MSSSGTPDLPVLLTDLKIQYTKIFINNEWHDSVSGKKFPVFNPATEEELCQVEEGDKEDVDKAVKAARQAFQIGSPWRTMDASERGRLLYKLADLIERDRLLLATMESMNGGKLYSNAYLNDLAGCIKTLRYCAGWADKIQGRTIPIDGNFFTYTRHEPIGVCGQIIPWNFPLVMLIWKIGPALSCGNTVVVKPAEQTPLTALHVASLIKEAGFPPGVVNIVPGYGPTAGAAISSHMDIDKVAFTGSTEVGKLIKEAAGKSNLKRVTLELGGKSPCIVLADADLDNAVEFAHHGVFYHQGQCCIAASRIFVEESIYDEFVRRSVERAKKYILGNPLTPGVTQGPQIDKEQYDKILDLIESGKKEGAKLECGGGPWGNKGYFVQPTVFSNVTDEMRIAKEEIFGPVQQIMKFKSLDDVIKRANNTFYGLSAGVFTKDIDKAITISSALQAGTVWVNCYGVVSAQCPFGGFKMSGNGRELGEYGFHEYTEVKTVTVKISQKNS
Tau ThT inhib: qHTS for Inhibitors of Tau Fibril Formation, Thioflavin T Binding; Potency, µM (highest dose often 57.4 µM), for inactives: at the top dose activity, negative = inhibition, most hits filed as inhibitors; recombinant tau K18 P301L, heparin-induced fibrillization, ThT fluorescence; 2.1% of 270,000 active; also: nearly all actives have a fitted effect of over 55% in size
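Fibril formation assay: tau K18 P301L at 15 uM with trace Alexa 594 label, heparin inducer 20 uM, pH 7 sodium acetate buffer, 37 C for 6 hr; endpoint ThT signal.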
The depositor's hits bear a star; ? = inconclusive; nt = no result shown; [ ] = remark or other dose. In the library only some 9.5% were active in any assay of this set; here they are far more common. Unless noted, calls follow the shape of the dose curve; as a rule, active = well fitted curve in the direction sought with a large enough effect; inconclusive = small, poorly fitted or top-dose-only effect, or another doubt; inactive = no such curve, though single readings can be large; an effect the other way counts as inactive or inconclusive. Unless noted, % is scaled to controls: 0 for no effect and ±100 for the full control effect; potency is read from the fitted curve at half-maximal effect.

SMILES	Tau fluor cs	NPSR antagonist	Tau FP inhib	HPGD block	ALDH1A1 block	Tau ThT inhib
O=C(Cn1c(-c2ccccc2)noc1=O)N1CCC(Cc2ccccc2)CC1	-13%	3%	8%	nt	1%	-8%
COc1cc(OC)c2c(-c3cccc(-c4ccc(CO)cc4)c3)cc(=O)oc2c1	?	nt	-8%[81.3 µM]	?	3%	-25%[81.4 µM]
CC(=O)c1ccc(N/N=C2/CCCNC2=O)cc1	-7%	-6%	0%	nt	?	?
O=c1cc(CSc2nnnn2-c2ccccc2)[nH]c2[nH]n(-c3ccccc3)c(=O)c12	-11%	-1%[46.1 µM]	-3%	-15%	0%	?
CCn1c(=O)cc(OCC(=O)N2CCN(c3ccc(F)cc3)CC2)c2ccccc21	-4%	-4%	8%	nt	-12%	-12%
NNc1nc2c(F)cc(F)cc2s1	?	-41%	-5%	-5%	?	13µM*
CCOC(=O)C1CCN(C(=O)CSc2ccc(Cl)cc2)CC1	1%	-1%[46.1 µM]	7%	-7%	-1%	1%
O=C(Nc1ccc2oc(=O)ccc2c1)c1ccc(-c2ccc(Cl)cc2)o1	-10%	-8%[46.1 µM]	-6%	nt	8.9µM*	-15%
Cc1ccc(N(C(=O)C2CCC(=O)N2)C2(C(=O)NC3CCCC3)CCCCC2)cc1 (stereo not drawn)	5%	-12%[46.1 µM]	9%	6%	-6%	0%
CC(=O)NS(=O)(=O)c1ccc(NC(=O)CC(C)c2ccccc2)cc1 (stereo not drawn)	-14%	8%	-1%	nt	1%	-9%
O=C(/C(=C/c1ccc(Cl)cc1)c1nc2ccccc2[nH]1)c1cccs1	-29%	2µM*	?	?	?	16µM*
COc1ccc(OC)c(C2CC(=O)N3CN(c4ccc(C)c(Cl)c4)CSC3=C2C#N)c1 (stereo not drawn)	-28%	-7%[46.1 µM]	?	?	7.9µM*	28µM*
O=C(NN1C(=O)C2C3C=CC(O3)C2C1=O)c1cccc(Br)c1 (stereo not drawn)	7%	5%	0%	nt	28µM*	-7%
COc1cc(NS(=O)(=O)c2ccc(NC(=S)NC(=O)c3sc4ccccc4c3Cl)cc2)nc(OC)n1	-5%	-31%	14%	25µM*	11µM*	?
CCC(=O)N1CCCc2cc(S(=O)(=O)N3CCN(c4ccccc4F)CC3)ccc21	-10%	-9%[46.1 µM]	8%	-12%	14µM*	-14%
CC(=O)NC(=S)Nc1sc2c(c1C#N)CCCCC2	?	7%[46.1 µM]	?	nt	1.4µM*	?
CC1(OC(=O)c2cnc3ccccc3n2)C(=O)C=C2C=C3CCCN3C=C2C1=O (stereo not drawn)	-7%[11.6 µM]	nt	-10%[11.6 µM]	-9%	0%[13.5 µM]	-3%[11.5 µM]
Cc1ccc(C)c(C(=O)CSc2n[nH]c(-c3ccncc3)n2)c1	-9%	-21%[46.1 µM]	-5%	nt	5µM*	-3%
Cn1c(=O)c2c(nc(CN3CCN(C(=O)c4ccco4)CC3)n2Cc2cccc(Cl)c2)n(C)c1=O	-2%	-19%[46.1 µM]	7%	-2%	14µM*	-10%
CCOC(=O)C1=C(C)NC(=O)NC1c1ccc(-c2ccc(Cl)cc2)o1 (stereo not drawn)	-9%	-27%	-3%	nt	6%	-9%
CCCCc1cc2c(cn1)=C(OC(=O)c1ccc(Cl)nc1)C(C)(OC(=O)CC)C(=O)C=2 (stereo not drawn)	-16%[11.6 µM]	nt	-2%[11.6 µM]	1%	3.2µM*	-14%[11.5 µM]
O=C1c2[nH]nc(-c3ccccc3O)c2C(c2ccc(Cl)cc2)N1Cc1ccco1 (stereo not drawn)	?	nt	?	nt	nt	-9%
Cc1ccc2nc(C)c(C(=O)NN=C3CCCCCC3)n2c1	-11%	0%	2%	nt	7.9µM*	-7%
O=C(NCCC1=CCCCC1)C1CCN(C(=O)N2CCOc3ccccc32)CC1	2.8µM*[quencher]	nt	?	nt	nt	2%
Cc1[nH]n(-c2ccccc2)c(=O)c1C(c1ccc(C(=O)O)cc1)c1c(C)[nH]n(-c2ccccc2)c1=O	-5%	0%	-10%	?	?	-3%
COc1cc2c(cc1OC)-c1cc3ccc4c(c3c[n+]1CC2)OCO4	-17%	13µM*	-9%	?	?	16µM*
Cc1ccc(CNC(=O)CSc2c3c(nc4cc(Cl)ccc24)CCCC3)o1	-8%	?	3%	?	20µM*	?
CN(C)S(=O)(=O)c1ccc(S(=O)(=O)N(CC(=O)Nc2ccccc2)CC2CCCO2)cc1 (stereo not drawn)	-7%	-17%[46.1 µM]	5%	-15%	?	-3%
